Results reported in PubChem BioAssay.
Calls of active or inactive are those of the source. Unless noted, how the calls were made is not given here.

What was measured:
[1] = A549 cell viability effects, profiling panel, calcein-AM fluorescence, 48 h, basal (AID 1162); conditions: higher = more signal; further: test concentration not given here
[2] = adipocyte viability effects, profiling panel, cell-based, 3T3-L1 adipocytes, calcein-AM fluorescence, 48 h, basal (AID 1163); conditions: 3T3-L1 adipocytes viability, higher = more signal; further: test concentration not given here
[3] = HepG2 cell viability effects, profiling panel, calcein-AM fluorescence, 48 h, basal (AID 1164); conditions: higher = more signal; further: test concentration not given here
[4] = MM1S cell viability effects, profiling panel, calcein-AM fluorescence, 48 h, basal (AID 1165); conditions: higher = more signal;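 further: viability of MM1S multiple myeloma cells under basal unstimulated conditions; test concentration not given here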
[5] = basal RPMI8226 viability, no added stimulus, profiling panel, cell-based, calcein-AM fluorescence, 48 h, PK04 Diversity Set (AID 1166); conditions: RPMI8226 myeloma viability, higher = more signal;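 further: cells grown under basal conditions without added stimulus; test concentration not given here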
[6] = basal HepG2 mitochondrial membrane potential changes, profiling panel, cell-based, JC-1 fluorescence, 24 h, 100 nL compound (AID 1167); conditions: higher = more signal; further: test concentration not given here
[7] = basal 3T3-L1 adipocyte mitochondrial potential changes, profiling panel, cell-based, JC-1 fluorescence, 3T3-L1 adipocytes, 24 h, 100 nL compound (AID 1168); conditions: JC-1 mitochondrial fluorescence, higher = more signal, called active from +8 up or from −8 down; further: test concentration not given here
[8] = basal RPMI8226 mitochondrial membrane potential changes, profiling panel, cell-based, JC-1 fluorescence, 24 h, 100 nL compound (AID 1169); conditions: RPMI8226 myeloma, JC-1 mitochondrial potential fluorescence, higher = more signal; further: test concentration not given here
[9] = basal MM1S mitochondrial membrane potential changes, profiling panel, cell-based, JC-1 fluorescence, 24 h, 100 nL compound (AID 1170); conditions: higher = more signal; further: test concentration not given here
[10] = A549 lung cancer cell viability effects, profiling panel, resazurin fluorescence, 24 h, PK04 Diversity Set (AID 1171); conditions: higher = more signal, called active from +8 up or from −8 down; further: test concentration not given here
[11] = HepG2 liver cancer cell viability effects, profiling panel, resazurin fluorescence, 24 h, PK04 Diversity Set (AID 1172); conditions: higher = more signal; further: test concentration not given here
[12] = basal S. cerevisiae growth modulation, no modifier, primary screen, OD600, strain BY4716, 24 h, basal condition (AID 1173); conditions: OD600, 24 h, higher = more signal, called active from +8 up or from −8 down
[13] = MM1S myeloma cell viability, profiling panel, resazurin fluorescence, basal, 24 h, PK04 Diversity Set (AID 1174); conditions: higher = more signal, called active from +8 up or from −8 down;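 further: MM1S multiple myeloma cell line; test concentration not given here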
[14] = molecular target: Dihydroorotate dehydrogenase (quinone), mitochondrial (Plasmodium falciparum (isolate 3D7)) (UniProt Q08210); experiment: PfDHODH enzyme inhibitors, primary screen, biochemical, C-terminal His tag, absorbance 600 nm (AID 1175); conditions: DCIP absorbance 600 nm, higher = more signal, called active from +8 up or from −8 down;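 further: recombinant parasite enzyme with a five histidine tag at its C terminus; test concentration not given here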
Chain of Dihydroorotate dehydrogenase (quinone), mitochondrial (Plasmodium falciparum (isolate 3D7)) (Q08210 whole entry, looked up): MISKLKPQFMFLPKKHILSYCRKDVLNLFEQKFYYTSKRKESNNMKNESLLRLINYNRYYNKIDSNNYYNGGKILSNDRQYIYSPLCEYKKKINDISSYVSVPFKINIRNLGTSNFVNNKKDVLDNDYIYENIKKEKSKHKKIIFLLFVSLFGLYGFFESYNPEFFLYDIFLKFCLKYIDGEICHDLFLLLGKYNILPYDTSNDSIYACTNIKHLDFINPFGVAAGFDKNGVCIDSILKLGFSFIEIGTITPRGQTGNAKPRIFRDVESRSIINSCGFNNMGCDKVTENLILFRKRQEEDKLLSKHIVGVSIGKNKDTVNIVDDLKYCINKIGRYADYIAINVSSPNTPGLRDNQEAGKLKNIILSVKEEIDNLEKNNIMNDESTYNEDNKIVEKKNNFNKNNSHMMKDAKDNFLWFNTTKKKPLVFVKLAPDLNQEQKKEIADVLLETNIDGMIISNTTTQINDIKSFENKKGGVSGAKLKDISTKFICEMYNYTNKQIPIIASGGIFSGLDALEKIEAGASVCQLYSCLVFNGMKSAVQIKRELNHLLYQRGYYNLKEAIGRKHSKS

[15] = P. aeruginosa biofilm formation inhibitors, primary screen, strain PAO1, LB-PBS medium, absorbance 600 nm (AID 1176); further: test concentration not given here; conditions: P. aeruginosa PAO1 growth/biofilm, A600, 12 h; higher = more signal
[16] = S. cerevisiae RM11-1a growth modifiers, primary screen, strain RM11-1a, OD600, basal, 24 h (AID 1177); conditions: OD600, 24 h, higher = more signal, called active from +8 up or from −8 down;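 further: cultures grown under basal conditions with no added stressor; test concentration not given here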
[17] = E. coli acrAB mutant growth effects, primary screen, E. coli filamentation inducers, strain DRC39, OD650, 24 h (AID 1178); conditions: higher = more signal, called active from +8 up or from −8 down;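 further: growth measured as culture turbidity by optical density at 650 nm; test concentration not given here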
[18] = E. coli acrAB mutant growth effects, primary screen, E. coli filamentation inducers, strain DRC39, OD650, 48 h (AID 1179);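 further: screen aims at cell division blockers that make cells filament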; conditions: E. coli DRC39 delta-acrAB growth, higher = more signal, called active from +8 up or from −8 down
[19] = RPMI8226 myeloma cell viability, profiling panel, resazurin fluorescence, basal, 24 h, PK04 Diversity Set (AID 1180); conditions: higher = more signal;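 further: RPMI8826 multiple myeloma cell line at 5000 cells per well; test concentration not given here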
[20] = molecular target: E3 ubiquitin-protein ligase XIAP (Homo sapiens) (UniProt P98170); experiment: XIAP binders, primary screen, biophysical, small-molecule microarray, fluorescence 635 nm (AID 1181); conditions: small-molecule microarray binding, higher = more signal;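 further: score merges 667 nm emission and signal to noise over triplicate slides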
Chain of E3 ubiquitin-protein ligase XIAP (Homo sapiens) (P98170 whole entry, looked up): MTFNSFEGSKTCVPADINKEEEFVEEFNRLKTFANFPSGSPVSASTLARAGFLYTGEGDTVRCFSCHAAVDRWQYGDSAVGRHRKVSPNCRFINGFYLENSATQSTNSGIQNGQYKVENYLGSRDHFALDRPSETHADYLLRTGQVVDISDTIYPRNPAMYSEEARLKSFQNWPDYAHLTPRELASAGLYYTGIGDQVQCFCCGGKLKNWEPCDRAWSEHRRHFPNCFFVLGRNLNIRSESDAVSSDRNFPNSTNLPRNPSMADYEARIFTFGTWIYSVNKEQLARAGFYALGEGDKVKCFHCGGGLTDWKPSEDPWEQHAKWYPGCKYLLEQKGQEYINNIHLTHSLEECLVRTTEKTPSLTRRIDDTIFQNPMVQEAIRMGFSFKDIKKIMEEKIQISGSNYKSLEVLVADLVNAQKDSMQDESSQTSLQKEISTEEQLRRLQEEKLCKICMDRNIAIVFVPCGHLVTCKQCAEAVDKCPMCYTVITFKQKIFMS

## CN1C(=O)C2C=CC(C(O)C3CCCCC3)N(N3CCCCC3)C2C1=O (stereo not given)
[1]
  z-score: -1.21
[2]
  z-score: -0.52
[3]
  z-score: -0.517
[4]
  z-score: -0.163
[5]
  z-score: 0.084
[6]
  z-score: -0.968
[7]
  z-score: -0.347 (inactive)
[8]
  z-score: -0.763
[9]
  z-score: -0.228
[10]
  z-score: -0.167 (inactive)
[11]
  z-score: -0.435
[12]
  z-score: 0.369 (inactive)
[13]
  z-score: -0.752 (inactive)
[14]
  composite z-score: 0.419 (inactive)
[15]
  z-score: 0.158 (inactive)
[16]
  z-score: 1.51 (inactive)
[17]
  z-score: -0.501 (inactive)
[18]
  z-score: -0.406 (inactive)
[19]
  z-score: -0.487
[20]
  composite z-score: -0.0548

## COC(=O)[C@@]1(Cc2ccc(OC)cc2)[C@H]2c3cc(C(=O)N(C)C)n(Cc4ccccc4)c3C[C@H]2CN1C(=O)c1ccccc1
[1]
  z-score: 0.0457
[2]
  z-score: 0.245
[3]
  z-score: -2.3
[4]
  z-score: -2.27
[5]
  z-score: -2.17
[6]
  z-score: 2.45
[7]
  z-score: -0.45 (inactive)
[8]
  z-score: -0.398
[9]
  z-score: -1.85
[10]
  z-score: 0.616 (inactive)
[11]
  z-score: 2.31
[12]
  z-score: -0.373 (inactive)
[13]
  z-score: -1.15 (inactive)
[14]
  composite z-score: 0.171 (inactive)
[15]
  z-score: 0.756 (inactive)
[16]
  z-score: 0.692 (inactive)
[17]
  z-score: 0.111 (inactive)
[18]
  z-score: 0.892 (inactive)
[19]
  z-score: -1.66
[20]
  composite z-score: 0.0791

## O=C(NC1CC1)[C@@H]1c2ccccc2C(=O)N(Cc2ccccc2)[C@H]1c1ccc(CO)cc1
[1]
  z-score: 1.3
[2]
  z-score: -0.429
[3]
  z-score: 1.46
[4]
  z-score: 0.293
[5]
  z-score: 0.217
[6]
  z-score: 2.33
[7]
  z-score: 1.07 (inactive)
[8]
  z-score: 0.135
[9]
  z-score: -0.319
[10]
  z-score: 0.139 (inactive)
[11]
  z-score: 0.0991
[12]
  z-score: 0.172 (inactive)
[13]
  z-score: -0.556 (inactive)
[14]
  composite z-score: -0.0098 (inactive)
[15]
  z-score: -0.149 (inactive)
[16]
  z-score: 0.0831 (inactive)
[17]
  z-score: 0.693 (inactive)
[18]
  z-score: 1.58 (inactive)
[19]
  z-score: 0.904
[20]
  composite z-score: 0.159

## C=CC[C@]12N=C(c3ccc(OCCCO)cc3)O[C@H]1c1ccccc1N(C)C2=O
[1]
  z-score: -1.3
[2]
  z-score: 0.614
[3]
  z-score: -0.593
[4]
  z-score: -1.14
[5]
  z-score: -3.83
[6]
  z-score: 0.422
[7]
  z-score: -0.427 (inactive)
[8]
  z-score: -1.17
[9]
  z-score: 0.203
[10]
  z-score: -1.12 (inactive)
[11]
  z-score: -0.782
[12]
  z-score: -1.62 (inactive)
[13]
  z-score: -1.54 (inactive)
[14]
  composite z-score: 0.582 (inactive)
[15]
  z-score: 0.345 (inactive)
[16]
  z-score: 1.27 (inactive)
[17]
  z-score: 0.105 (inactive)
[18]
  z-score: -0.487 (inactive)
[19]
  z-score: -1.28
[20]
  composite z-score: -0.031

## O=C(CS)NCCCCCCNC(=O)[C@@H]1C[C@@H]2C(=O)N3CCC[C@H]3C(=O)N2[C@@H]1c1cccc(OCCO)c1
[1]
  z-score: 2.14
[2]
  z-score: 0.426
[3]
  z-score: 1.02
[4]
  z-score: 0.0848
[5]
  z-score: 0.449
[6]
  z-score: -0.151
[7]
  z-score: 0.193 (inactive)
[8]
  z-score: 0.0158
[9]
  z-score: 0.111
[10]
  z-score: -0.659 (inactive)
[11]
  z-score: -0.306
[12]
  z-score: -0.21 (inactive)
[13]
  z-score: 0.832 (inactive)
[14]
  composite z-score: -0.968 (inactive)
[15]
  z-score: 0.42 (inactive)
[16]
  z-score: -1.5 (inactive)
[17]
  z-score: 0.743 (inactive)
[18]
  z-score: 1.65 (inactive)
[19]
  z-score: 0.356
[20]
  composite z-score: 0.0022

## COCCOC(=O)N1C(=O)[C@@]2(c3cc(C#CC4(O)CCCCCC4)ccc31)[C@H](C(N)=O)[C@H]1C(=O)O[C@H](c3ccccc3)[C@H](c3ccccc3)N1[C@@H]2c1ccc(O)cc1
[1]
  z-score: 1.47
[2]
  z-score: 0.521
[3]
  z-score: 0.412
[4]
  z-score: -2.88
[5]
  z-score: -3.95
[6]
  z-score: -0.0298
[7]
  z-score: -0.62 (inactive)
[8]
  z-score: -0.522
[9]
  z-score: -1.25
[10]
  z-score: 0.394 (inactive)
[11]
  z-score: 0.061
[12]
  z-score: -0.676 (inactive)
[13]
  z-score: -0.907 (inactive)
[14]
  composite z-score: -0.942 (inactive)
[15]
  z-score: 0.51 (inactive)
[16]
  z-score: 0.389 (inactive)
[17]
  z-score: -0.0029 (inactive)
[18]
  z-score: 0.761 (inactive)
[19]
  z-score: -1.73
[20]
  composite z-score: -0.144

## O=C1OC[C@@H](c2ccccc2)N2CC(/C=C/c3ccccc3)=CC12 (stereo not given in full)
[1]
  z-score: -0.488
[2]
  z-score: -0.125
[3]
  z-score: -0.255
[4]
  z-score: -0.0482
[5]
  z-score: -0.267
[6]
  z-score: -0.251
[7]
  z-score: 0.291 (inactive)
[8]
  z-score: -0.306
[9]
  z-score: 0.00388
[10]
  z-score: 1.05 (inactive)
[11]
  z-score: 0.015
[12]
  z-score: -2.25 (inactive)
[13]
  z-score: 0.0637 (inactive)
[14]
  composite z-score: 0.685 (inactive)
[15]
  z-score: -0.14 (inactive)
[16]
  z-score: 0.388 (inactive)
[17]
  z-score: -0.338 (inactive)
[18]
  z-score: -0.827 (inactive)
[19]
  z-score: 0.594
[20]
  composite z-score: -0.102

## C=CC[C@]1(C(=O)N(C)C)N=C(c2ccc(OCCCO)cc2)O[C@H]1c1ccccc1N=[N+]=[N-]
[1]
  z-score: -0.363
[2]
  z-score: -0.768
[3]
  z-score: -0.2
[4]
  z-score: -0.995
[5]
  z-score: -1.85
[6]
  z-score: -0.358
[7]
  z-score: 0.0159 (inactive)
[8]
  z-score: -0.886
[9]
  z-score: -1.23
[10]
  z-score: -0.302 (inactive)
[11]
  z-score: 0.146
[12]
  z-score: 0.136 (inactive)
[13]
  z-score: -1.54 (inactive)
[14]
  composite z-score: 0.25 (inactive)
[15]
  z-score: 0.286 (inactive)
[16]
  z-score: 0.446 (inactive)
[17]
  z-score: -0.0751 (inactive)
[18]
  z-score: -0.179 (inactive)
[19]
  z-score: -1.32
[20]
  composite z-score: 0.121
